The source made the active and inactive calls.

The record followed here is PubChem BioAssay.

Assay [1] is described as follows: binders of probe aFSTL3 on microarray, primary screen, stem cell growth factor project, biochemical, small-molecule microarray, fluorescence 635/667 (AID 1064).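 Note: measures binding of the biotinylated anti-FSTL3 antibody to printed compounds.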 As to conditions: higher = more signal.
Assay [2] in a line: binders from COS7 lysate, DM2A8 probe, primary screen, torsin A project, cell lysate, small-molecule microarray, fluorescence 635/667 (AID 1065). The settings on record: higher = more signal, COS7 lysate expressing mutant human TOR1A.
Assay [3] can be described thus: binders of probe aFGF2 on microarray, primary screen, stem cell growth factor project, biochemical, small-molecule microarray, fluorescence 635/667 (AID 1067).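 Note: measures binding of biotinylated aFGF2 protein to printed compounds on slides; z-score merges feature fluorescence and signal-to-noise across triplicate slides.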 As to conditions: higher = more signal.
Assay [4] is described as follows: binders of probe aFGF10 on microarray, primary screen, stem cell growth factor project, biochemical, small-molecule microarray, fluorescence 635/667 (AID 1071).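 Note: score merges 667 nm spot intensity and signal to noise from triplicate slides.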 As to conditions: higher = more signal.
Assay [5] deals with Neurogenic locus notch homolog protein 2 (Homo sapiens) (UniProt Q04721). Briefly: Notch2 binders on small-molecule microarrays, primary screen, biochemical, small-molecule microarray, 635 nm fluorescence, stem cell growth factors (AID 1073). The settings on record: Notch2 binding, higher = more signal.
For assay [6], the target named is Pro-neuregulin-1, membrane-bound isoform (Homo sapiens) (UniProt Q02297). Briefly: NRG1 binders on small-molecule microarrays, primary screen, psychiatric disease protein project, biochemical, small-molecule microarray, fluorescence 635/667 (AID 1075).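 Note: score combines 667 nm spot fluorescence with signal to noise.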 The settings on record: NRG1 binding, 635 nm fluorescence, higher = more signal.
Assay [7] has as its system Neuregulin-1 EGF-like domain. In words: binders of neuregulin-1 EGF-like domain, primary screen, biochemical, small-molecule microarray, 635 nm fluorescence (AID 1081).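 Note: binding of the protein to compounds printed on small-molecule microarray slides.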 As to conditions: small-molecule microarray binding, higher = more signal.
Assay [8] is described as follows: FRG1 promoter luciferase signal modulators, primary screen, FRG1 inhibition for FSHD, cell-based, C2C12 myotubes, firefly/Renilla luciferase, luminescence (AID 1084). The settings on record: higher = more signal, called active from +8 up or from −8 down.
Assay [9] in a line: binders of probe aFST on microarray, primary screen, stem cell growth factor project, biochemical, small-molecule microarray, fluorescence 635/667 (AID 1086).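 Note: score merges 667 nm fluorescence with signal-to-noise of each printed compound spot.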 The settings on record: higher = more signal.
Assay [10] in a line: binders of probe aHhip on microarray, primary screen, stem cell growth factor project, biochemical, small-molecule microarray, fluorescence 635/667 (AID 1087).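 Note: score merges spot fluorescence at 667nm with spot signal to noise ratio.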 As to conditions: higher = more signal.

Chain of Pro-neuregulin-1, membrane-bound isoform (Homo sapiens) (Q02297 whole entry, looked up, the tested form may be a part, canonical isoform): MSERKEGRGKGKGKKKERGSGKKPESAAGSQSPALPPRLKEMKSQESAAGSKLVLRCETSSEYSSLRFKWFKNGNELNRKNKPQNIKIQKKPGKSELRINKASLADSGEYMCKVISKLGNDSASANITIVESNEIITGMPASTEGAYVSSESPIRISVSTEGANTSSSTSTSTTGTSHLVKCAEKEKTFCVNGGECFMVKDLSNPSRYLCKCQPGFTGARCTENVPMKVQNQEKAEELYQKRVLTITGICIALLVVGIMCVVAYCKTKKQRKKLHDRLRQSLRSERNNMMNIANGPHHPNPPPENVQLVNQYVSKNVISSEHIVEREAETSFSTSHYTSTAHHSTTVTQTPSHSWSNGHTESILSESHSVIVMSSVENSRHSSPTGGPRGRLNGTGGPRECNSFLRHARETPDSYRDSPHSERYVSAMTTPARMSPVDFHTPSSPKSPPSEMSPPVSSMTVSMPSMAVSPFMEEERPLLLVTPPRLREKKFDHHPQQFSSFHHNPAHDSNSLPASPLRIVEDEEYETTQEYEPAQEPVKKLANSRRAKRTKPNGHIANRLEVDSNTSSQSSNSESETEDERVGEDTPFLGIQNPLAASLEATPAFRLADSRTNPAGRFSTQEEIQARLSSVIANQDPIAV
Chain of Neurogenic locus notch homolog protein 2 (Homo sapiens) (Q04721 whole entry, looked up, canonical isoform): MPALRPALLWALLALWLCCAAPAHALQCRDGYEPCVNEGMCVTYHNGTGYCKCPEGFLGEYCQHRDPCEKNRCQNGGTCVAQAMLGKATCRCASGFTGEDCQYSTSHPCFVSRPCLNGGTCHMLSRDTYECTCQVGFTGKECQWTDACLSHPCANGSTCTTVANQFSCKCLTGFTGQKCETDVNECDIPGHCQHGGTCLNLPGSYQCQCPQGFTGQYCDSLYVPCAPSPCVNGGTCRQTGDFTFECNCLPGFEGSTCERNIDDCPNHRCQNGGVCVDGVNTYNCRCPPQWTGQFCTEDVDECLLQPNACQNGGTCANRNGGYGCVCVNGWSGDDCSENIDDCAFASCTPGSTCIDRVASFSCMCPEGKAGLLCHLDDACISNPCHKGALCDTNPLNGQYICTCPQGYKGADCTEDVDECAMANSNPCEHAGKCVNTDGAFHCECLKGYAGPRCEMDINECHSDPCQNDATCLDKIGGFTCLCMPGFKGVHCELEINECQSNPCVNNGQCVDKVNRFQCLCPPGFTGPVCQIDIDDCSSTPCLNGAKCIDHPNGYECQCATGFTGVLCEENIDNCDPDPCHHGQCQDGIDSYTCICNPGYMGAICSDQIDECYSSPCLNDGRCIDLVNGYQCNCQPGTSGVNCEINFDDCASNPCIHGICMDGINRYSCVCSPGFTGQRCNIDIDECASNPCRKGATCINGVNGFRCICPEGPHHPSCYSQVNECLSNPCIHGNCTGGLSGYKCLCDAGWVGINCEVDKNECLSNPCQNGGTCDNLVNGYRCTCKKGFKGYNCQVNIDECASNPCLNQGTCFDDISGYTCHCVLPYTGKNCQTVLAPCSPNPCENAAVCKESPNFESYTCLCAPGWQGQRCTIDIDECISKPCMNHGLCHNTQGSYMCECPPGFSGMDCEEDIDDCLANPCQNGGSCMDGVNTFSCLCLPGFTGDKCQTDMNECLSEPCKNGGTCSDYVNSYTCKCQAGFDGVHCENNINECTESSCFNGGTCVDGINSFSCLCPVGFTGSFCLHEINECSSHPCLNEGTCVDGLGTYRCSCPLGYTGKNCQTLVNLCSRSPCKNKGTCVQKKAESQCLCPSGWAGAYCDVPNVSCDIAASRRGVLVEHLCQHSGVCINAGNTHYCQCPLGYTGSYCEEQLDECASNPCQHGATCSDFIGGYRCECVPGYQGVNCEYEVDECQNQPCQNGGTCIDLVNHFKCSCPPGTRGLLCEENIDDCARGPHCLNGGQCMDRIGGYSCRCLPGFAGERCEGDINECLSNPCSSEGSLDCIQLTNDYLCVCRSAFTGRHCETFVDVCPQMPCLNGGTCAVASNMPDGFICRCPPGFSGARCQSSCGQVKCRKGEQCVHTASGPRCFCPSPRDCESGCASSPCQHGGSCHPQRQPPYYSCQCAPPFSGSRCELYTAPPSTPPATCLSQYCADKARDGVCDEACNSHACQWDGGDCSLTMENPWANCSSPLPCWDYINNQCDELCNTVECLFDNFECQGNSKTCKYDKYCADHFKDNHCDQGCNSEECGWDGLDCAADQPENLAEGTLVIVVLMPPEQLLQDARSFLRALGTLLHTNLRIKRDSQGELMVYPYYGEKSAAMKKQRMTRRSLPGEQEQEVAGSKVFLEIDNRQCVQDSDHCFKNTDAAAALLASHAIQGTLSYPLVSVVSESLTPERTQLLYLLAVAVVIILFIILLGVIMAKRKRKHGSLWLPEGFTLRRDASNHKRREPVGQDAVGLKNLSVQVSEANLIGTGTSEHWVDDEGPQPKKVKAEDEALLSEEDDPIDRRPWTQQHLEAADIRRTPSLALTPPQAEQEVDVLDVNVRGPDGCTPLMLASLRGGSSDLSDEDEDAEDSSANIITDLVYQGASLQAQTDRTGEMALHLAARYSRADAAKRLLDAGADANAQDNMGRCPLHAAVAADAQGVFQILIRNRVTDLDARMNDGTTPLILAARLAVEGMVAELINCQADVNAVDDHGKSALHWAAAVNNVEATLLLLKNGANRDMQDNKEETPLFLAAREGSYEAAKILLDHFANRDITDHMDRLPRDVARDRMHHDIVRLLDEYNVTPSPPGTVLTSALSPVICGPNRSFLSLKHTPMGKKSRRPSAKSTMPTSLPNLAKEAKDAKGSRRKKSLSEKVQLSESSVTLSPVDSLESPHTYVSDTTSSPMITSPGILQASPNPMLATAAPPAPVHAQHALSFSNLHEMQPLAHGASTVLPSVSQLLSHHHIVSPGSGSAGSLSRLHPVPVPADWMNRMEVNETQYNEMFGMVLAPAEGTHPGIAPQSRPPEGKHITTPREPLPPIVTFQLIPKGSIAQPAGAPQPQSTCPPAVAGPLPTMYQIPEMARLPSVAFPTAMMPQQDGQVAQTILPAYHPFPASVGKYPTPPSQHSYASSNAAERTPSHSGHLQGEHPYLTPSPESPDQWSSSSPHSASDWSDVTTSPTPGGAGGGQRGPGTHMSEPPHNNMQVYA

As for `C=CCC(OC(C)=O)[C@@H]1[C@@H](N(Cc2cc3ccccc3o2)C(=O)c2ccc(C)cc2)c2cc(OCCCO)ccc2N1C(=O)Cc1ccc(OC)cc1` (stereo not given in full), the composite z-score in assay [1] was -0.18; in assay [2] it was 0.0811; in [3], -0.0878; in [4] it was -0.0177; in assay [5], 0.0335; in [6] it was -0.433. Moreover, the values for the composite z-score in [7], in [9] and in assay [10] were -0.0742, 0.277 and -0.0645, respectively. In assay [8], the z-score was 0.443 (inactive).

`CCOC(=O)C[C@H]1[C@H](OC(=O)c2ccc(C(=O)c3ccccc3)cc2)[C@@H](NC(=O)Cc2ccc(OC)cc2)c2cc(OCCCO)ccc2N1C(=O)c1ccccc1`: the composite z-score is -0.045 in assay [1]; 0.135 in [2]; -0.107 in assay [3]; 0.172 in assay [4]; 0.227 in [5]; -0.104 in assay [6]. In addition, the composite z-score is 0.676 in assay [7], 0.518 in [9] and -0.0994 in assay [10]. Besides, the z-score in assay [8] was -0.587 (inactive).

As to `CCOC(=O)C[C@H]1[C@H](OC(=O)c2ccccc2-c2ccccc2)[C@@H](NC(=O)c2ccc(-c3ccccc3)cc2)c2cc(OCCCO)ccc2N1C(=O)c1ccc2ccccc2n1`, the composite z-score was -0.405 in assay [1]; 0.286 in assay [2]; -0.127 in [3]; 0.754 in assay [4]; 0.75 in [5]; 0.789 in assay [6]. Also, the composite z-score is 0.849 in assay [7], 0.211 in [9] and -0.145 in assay [10]. Moreover, in assay [8], the z-score was 0.835 (inactive).

Regarding `CC(c1ccccc1)C(O)C1C=CC2C(=O)N(c3ccccc3)C(=O)C2N1Nc1ccc([N+](=O)[O-])cc1` (stereo not given), the composite z-score is -0.263 in assay [1]; 0.031 in assay [2]; -0.0265 in assay [3]; 0.772 in assay [4]; 1.62 in [5]; 1.58 in assay [6]. The figures for the composite z-score in assay [7], in assay [9] and in assay [10] were 1.11, 0.745 and -0.166, respectively. Also, the z-score in assay [8] is -1.32 (inactive).

Regarding `COCCOC(=O)N1C(=O)[C@@]2(c3cc(C#CC4=CCCCC4)ccc31)[C@H](c1ccc(OCCO)cc1)N1[C@H](c3ccccc3)[C@H](c3ccccc3)OC(=O)[C@H]1[C@@H]2C(=O)NC[C@H](O)c1ccccc1`, the composite z-score is 0.82 in assay [1]; 0.366 in assay [2]; -0.0032 in [3]; 0.246 in assay [4]; 1.24 in assay [5]; -0.118 in assay [6]. The composite z-score in [7] worked out at 1.15; in assay [9], 1.44; in assay [10], 0.187. In assay [8], the z-score is 0.745 (inactive).

Regarding `O=C1C2C=CC(C(O)c3ccc(Br)cc3)N(Nc3ccccc3F)C2C(=O)N1c1ccccc1` (stereo not given), the composite z-score in assay [1] is -0.436; in assay [2], 0.536; in assay [3] it was 0.0181; in [4], 0.178; in [5], 0.776; in [6], 1.11. Moreover, the results for the composite z-score in assay [7], in [9] and in [10] were 1.06, 0.68 and -0.0346, respectively. In assay [8], the z-score is -1.55 (inactive).

Take `C=C(CCCC)/C(=C/C[C@@H](OC(=O)c1ccncc1)c1ccccc1OCCO)c1cnc2ccccc2c1`: the composite z-score in assay [1] is -0.5; in assay [2], 0.517; in assay [3], 0.165; in [4], 1.17; in assay [5] it was 1.33; in assay [6], 0.611. The values for the composite z-score in assay [7], in [9] and in [10] were 1.04, 0.574 and 0.469, respectively. In addition, in assay [8], the z-score is -1.53 (inactive).

Take `COC1OC[C@]2(C)[C@H]3C4=C(CN2C(=O)OC(C)(C)C)[C@H](C)C(CO)C(CO)C4CC[C@@H]13` (stereo not given in full): the composite z-score was found to be 1.99 in assay [1]; 0.473 in [2]; 0.236 in [3]; 0.557 in assay [4]; 1.79 in [5]; 1.82 in assay [6]. Moreover, the composite z-score was determined as 1.25 in assay [7], 1.85 in assay [9] and 1 in assay [10]. For the same compound, the z-score in [8] was 2.38 (inactive).

As for `NCCCCCCNC(=O)[C@@H]1C[C@@H]2C(=O)N[C@@H](CCCCN)C(=O)N2[C@@H]1c1cccc(OCCO)c1`, the composite z-score was 1.06 in assay [1]; 1.81 in assay [2]; 0.221 in assay [3]; -0.127 in assay [4]; 0.303 in [5]; 2.53 in [6]. For the same compound, the composite z-score in assay [7] was 1.2; in assay [9], -0.175; in assay [10], 0.704. Further, in assay [8], the z-score is 3.25 (inactive).

Regarding `O=C1C=C(c2ccccc2)C(=O)c2ccc([C@H]3Oc4ccccc4S(=O)(=O)N4CCC[C@@H]34)cc21`, the composite z-score in assay [1] is -0.292; in assay [2], -0.303; in [3] it was -0.116; in [4], -0.0019; in assay [5] it was -0.405; in [6], -0.775. Also, the composite z-score is -0.87 in assay [7], -0.024 in assay [9] and 0.0659 in assay [10]. For the same compound, the z-score in assay [8] is 2.5 (inactive).

For `Cc1cc(C)c(C(O)C2C=CC3C(=O)NC(=O)C3N2Nc2ccc(Cl)cc2Cl)c(C)c1` (stereo not given), the composite z-score was 0.246 in assay [1]; -0.33 in assay [2]; 0.059 in assay [3]; 0.495 in [4]; 1.49 in assay [5]; 1.65 in assay [6]. Also, the composite z-score in assay [7] was 1.01; in [9], 1.64; in [10] it was -0.0618. In addition, the z-score in assay [8] is 2.81 (inactive).

On to `CCCC[C@@H]1C[C@H]1[C@@H](NC(=O)c1ccccc1)c1ccc(C(F)(F)F)cc1`, for which the composite z-score was 0.79 in [1]; -1.02 in [2]; -0.0908 in assay [3]; -0.333 in [4]; -0.601 in assay [5]; -0.612 in assay [6]. Also, the figures for the composite z-score in assay [7], in assay [9] and in [10] were -0.521, 0.0249 and -0.175, respectively. Besides, the z-score in [8] is -0.858 (inactive).

For the compound `CCOC(=O)c1ccc(NC(=O)O[C@H]2[C@H](OC(=O)Nc3ccc4c(c3)OCO4)[C@@H](OC(=O)Nc3ccc4c(c3)OCO4)[C@@H](OC)O[C@@H]2CO)cc1`, the composite z-score in assay [1] is -0.0691; in [2], 0.816; in [3], 0.0121; in assay [4], 1.03; in [5] it was 1.39; in assay [6], 1.74. Besides, the composite z-score is 1.35 in assay [7], 0.474 in [9] and -0.318 in assay [10]. In addition, in [8], the z-score is 6.39 (inactive).

As to `COc1ccc([Si](C)(C)[C@@H]2[C@@H](CC(=O)N(CCO)Cc3ccccc3)O[C@]3(C(=O)N(Cc4cccc(N5C(=O)c6cccc7cccc5c67)c4)c4ccccc43)[C@H]2C)cc1`, the composite z-score is -0.143 in assay [1]; 0.167 in [2]; -0.105 in assay [3]; 0.409 in assay [4]; -0.127 in assay [5]; 0.442 in assay [6]. The composite z-score is 0.763 in assay [7], 0.116 in [9] and -0.0193 in assay [10]. For the same compound, the z-score in assay [8] was -1.05 (inactive).
